The text below walks through data of PubChem BioAssay (Tox21).

SMILES strings stand for the structures. Records with an inconclusive call do not appear. Calls of active or inactive are those of the source. Unless noted, calls come from the whole dose curve; as a rule, active = well fitted curve in the direction sought with a large enough effect in the repeat runs; inconclusive = weak or mixed curves; inactive = no such curve, though single readings can be large; an effect the other way counts as inactive or inconclusive.

Test [1] in a line: qHTS assay to identify aromatase inhibitors - cell viability counter screen (AID 743084).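 Note: cells stimulated with testosterone during compound exposure; nearly all actives have a fitted effect of over 55% in size.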 In general terms: In qHTS, concentration-response curves come from the screen itself.
Test [2] deals with Aryl hydrocarbon receptor (Homo sapiens) (UniProt P35869). Briefly: qHTS assay to identify small molecule that activate the aryl hydrocarbon receptor (AhR) signaling pathway (AID 743085).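 Note: HG2L7.5c1 human HepG2 liver cells with stably integrated DRE-driven firefly reporter; series mostly up to about 70 µM; nearly all actives have a fitted effect of over 15% in size.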 The procedure, abridged:
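Compounds were tested in HepG2 hepatocellular carcinoma cells harbouring a stably integrated luciferase gene under control of 20 DREs. Increased reporter signal after 24 h treatment at 37C was taken as AhR activation.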

Test [3] is described as follows: qHTS assay to identify small molecule that activate the aryl hydrocarbon receptor (AhR) signaling pathway - cell viability counter screen (AID 743086). Note: series mostly up to about 70 µM; nearly all actives have a fitted effect of over 45% in size. The procedure, abridged: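 Cytotoxicity counter screen: CellTiter-Fluor signal (30 min, 37 C) in 4000 HepG2 cells/well carrying the DRE-luciferase reporter, following 24 h compound exposure at 37 C.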
Test [4] is described as follows: qHTS assay for small molecule agonists of the antioxidant response element (ARE) signaling pathway (AID 743202; active = well fitted activation curve with a large enough effect in the signal ratio in the repeat runs, not every such curve was filed as active; the % refers to the signal ratio). The procedure, abridged:
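After 16 hours of compound treatment at 37 C, HepG2 cells with a stably integrated ARE-driven beta-lactamase reporter were loaded 2 hours at room temperature with LiveBLAzer B/G FRET substrate and fluorescence intensity measured.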

Test [5] is described as follows: qHTS assay for small molecule agonists of the antioxidant response element (ARE) signaling pathway - cell viability counter screen (AID 743203; calls by dose curve; note: nearly all actives have a fitted effect of over 55% in size). The procedure, abridged: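 Cytotoxicity was tested in parallel with the ARE reporter screen. ARE-bla HepG2 cells were exposed to compounds for 16 hrs, and viability was taken from CellTiter-Glo luminescence.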
Test [6] in a line: qHTS assay for small molecule activators of the heat shock response signaling pathway - cell viability counter screen (AID 743209). Note: nearly all actives have a fitted effect of over 50% in size. In outline:
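Cytotoxicity counter screen run in parallel with the HSE beta-lactamase reporter, using the same wells. HeLa HSE-bla cells received compound for 5 h at 37 C; ATP-based CellTiter-Glo luminescence was measured after 30 min at room temperature.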

Test [7] is described as follows: qHTS assay to identify small molecule agonists of the peroxisome proliferator-activated receptor delta (PPARd) signaling pathway - cell viability counter screen (AID 743211). Note: nearly all actives have a fitted effect of over 55% in size. In outline:
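Counter screen for cytotoxicity run in parallel with the PPARd reporter screen. Beta-lactamase reporter HEK293H cells exposed to compounds 17 h; ATP-based CellTiter-Glo luminescence quantified viability.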

Test [8] is described as follows: qHTS assay to identify small molecule agonists of the farnesoid-X-receptor (FXR) signaling pathway - cell viability counter screen (AID 743218). Note: nearly all actives have a fitted effect of over 45% in size. Note: potency is the fitted concentration of half-maximal effect. In outline:
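Cells were seeded, left 5 h at 37 C and 5% CO2, then dosed with compound in DMSO for 16 h. After the beta-lactamase FRET read, CellTiter-Glo was added and luminescence measured 30 min later.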

The nature of test [9]: qHTS assay to identify small molecule antagonists of the farnesoid-X-receptor (FXR) signaling pathway - cell viability counter screen (AID 743221; active = well fitted cell-killing curve with a large enough effect in the repeat runs, not every such curve was filed as active; note: nearly all actives have a fitted effect of over 50% in size). The procedure, abridged:
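Multiplexed counter screen: viability of FXR-bla HEK 293T cells under agonist stimulation by chenodeoxycholic acid (50 uM, final) and test compound for 16 h at 37 C, measured by CellTiter-Glo luminescence in the reporter wells.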

Test [10] addresses Vitamin D3 receptor (Homo sapiens) (UniProt P11473). Briefly: qHTS assay to identify small molecule agonists of the vitamin D receptor (VDR) signaling pathway (AID 743222; calls by dose curve). In outline: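 Cells carrying a VDR-driven beta-lactamase reporter are seeded at 2,000 per well and rested 4 h. Compounds in DMSO are added for 16 h at 37C, and FRET substrate fluorescence is measured after 2 h at room temperature.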

Test [11] has the same target. The test can be described thus: qHTS assay to identify small molecule antagonists of the vitamin D receptor (VDR) signaling pathway (AID 743223; active = well fitted inhibition curve with a large enough effect in the signal ratio in the repeat runs, not every such curve was filed as active; the % refers to the signal ratio). In outline:
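Cells carrying a VDR-driven beta-lactamase reporter (VDR-bla) were co-treated with compound and 3 nM final 1alpha,25-dihydroxyvitamin D3 for 16 h at 37C; reporter activity was measured as FRET substrate fluorescence after 2 h at room temperature.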

Test [12] has as its target Peroxisome proliferator-activated receptor gamma (Homo sapiens) (UniProt P37231). The test can be described thus: qHTS assay to identify small molecule agonists of the peroxisome proliferator-activated receptor gamma (PPARg) signaling pathway (AID 743094; active = well fitted activation curve with a large enough effect in the signal ratio in the repeat runs, not every such curve was filed as active; the % refers to the signal ratio). In outline: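 Cells from the PPARg UAS-bla HEK293H line are plated and incubated 5 h at 37C. Compounds in DMSO are pinned in and left 17 h at 37C. LiveBLAzer B/G substrate is then added for 1 h at room temperature before fluorescence is measured.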

Test [13] shares this target. The test can be described thus: qHTS assay to identify small molecule antagonists of the peroxisome proliferator-activated receptor gamma (PPARg) signaling pathway (AID 743191; calls by dose curve; note: series mostly up to about 63 µM; nearly all actives have a fitted effect of over 30% in size). The procedure, abridged: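 Beta-lactamase reporter under UAS control in HEK293H PPARg-bla cells; compound treatment 17 h at 37C. Read-out: fluorescence intensity after 1 h room-temperature incubation with LiveBLAzer B/G FRET substrate.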

Test [14] can be described thus: qHTS assay to identify small molecule antagonists of the peroxisome proliferator-activated receptor gamma (PPARg) signaling pathway - cell viability counter screen (AID 743194). Note: nearly all actives have a fitted effect of over 55% in size. As to conditions: Potency: co-treated with 50 nM rosiglitazone. The procedure, abridged: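 Viability was measured as CellTiter-Glo luminescence in GeneBLAzer PPARg UAS-bla HEK293H cells. These cells had been exposed 17 h at 37 C to compounds together with rosiglitazone at 50 nM final, with the beta-lactamase readout taken in the same wells.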

A short description of test [15]: qHTS assay for small molecule activators of the heat shock response signaling pathway (AID 743210; active = well fitted activation curve with a large enough effect in the signal ratio in the repeat runs, with a control signal flat, not every such curve was filed as active; the % refers to the signal ratio; note: series mostly up to about 63 µM). In outline:
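Compound exposure lasted 5 h at 37 C in HeLa cells carrying a heat-shock-element-driven beta-lactamase reporter. Read-out: fluorescence intensity after 2.5 h room-temperature loading with LiveBLAzer B/G FRET substrate.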

For test [16], the target named is Peroxisome proliferator-activated receptor delta (Homo sapiens) (UniProt Q03181). The test can be described thus: qHTS assay to identify small molecule agonists of the peroxisome proliferator-activated receptor delta (PPARd) signaling pathway (AID 743212; calls by dose curve). The procedure, abridged: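 Beta-lactamase reporter readout: a ratiometric FRET signal from the LiveBLAzer substrate after 2 h at room temperature. Compound exposure at 37 °C in PPARδ-bla HEK293H cells driven by an upstream activator sequence.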

Test [17] can be described thus: qHTS assay to identify small molecule antagonists of the peroxisome proliferator-activated receptor delta (PPARd) signaling pathway - cell viability counter screen (AID 743213). Note: nearly all actives have a fitted effect of over 50% in size. The procedure, abridged: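 CellTiter-Glo was added to PPARd-bla HEK293H wells following 17 h compound treatment in the presence of 300 nM L165041. Luminescence was recorded after 30 min at room temperature.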

Test [18] concerns the target Peroxisome proliferator-activated receptor delta (Homo sapiens) (UniProt Q03181). Briefly: qHTS assay to identify small molecule antagonists of the peroxisome proliferator-activated receptor delta (PPARd) signaling pathway (AID 743215; active = well fitted inhibition curve with a large enough effect in the signal ratio in the repeat runs, not every such curve was filed as active; the % refers to the signal ratio;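 note: cells stimulated with agonist L165041 at 300 nM final during compound exposure; series mostly up to about 62 µM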). In outline: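 Cells: HEK293H with a UAS-driven beta-lactamase reporter responsive to PPARd. Compounds were co-added with L165041 (300 nM, final) and incubated 17 h at 37 C before a 2 h room-temperature FRET substrate step and fluorescence reading.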

The target in test [19] is Bile acid receptor (Homo sapiens) (UniProt Q96RI1). The test can be described thus: qHTS assay to identify small molecule antagonists of the farnesoid-X-receptor (FXR) signaling pathway (AID 743217; active = well fitted inhibition curve with a large enough effect in the signal ratio in the repeat runs, not every such curve was filed as active; the % refers to the signal ratio). In outline:
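Cells carrying a UAS-driven beta-lactamase reporter (GeneBLAzer FXR-UAS-bla HEK 293T) were plated and rested 5 h at 37 °C. Compounds in DMSO were added alongside chenodeoxycholic acid agonist at 50 uM final and left 16 h at 37 °C before FRET substrate readout.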

For test [20] the target is unchanged. Briefly: qHTS assay to identify small molecule agonists of the farnesoid-X-receptor (FXR) signaling pathway (AID 743220; active = well fitted activation curve with a large enough effect in the signal ratio in the repeat runs, not every such curve was filed as active; the % refers to the signal ratio). The procedure, abridged: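 FXR-UAS-bla HEK 293T cells carrying a UAS-driven beta-lactamase reporter were plated for 5 h at 37C/5% CO2, then exposed to DMSO-dissolved Tox21 10K compounds for 16 h at 37C. A LiveBLAzer B/G FRET substrate was loaded for 2 h at room temperature before fluorescence reading.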

Chain of Vitamin D3 receptor (Homo sapiens) (P11473 whole entry, looked up): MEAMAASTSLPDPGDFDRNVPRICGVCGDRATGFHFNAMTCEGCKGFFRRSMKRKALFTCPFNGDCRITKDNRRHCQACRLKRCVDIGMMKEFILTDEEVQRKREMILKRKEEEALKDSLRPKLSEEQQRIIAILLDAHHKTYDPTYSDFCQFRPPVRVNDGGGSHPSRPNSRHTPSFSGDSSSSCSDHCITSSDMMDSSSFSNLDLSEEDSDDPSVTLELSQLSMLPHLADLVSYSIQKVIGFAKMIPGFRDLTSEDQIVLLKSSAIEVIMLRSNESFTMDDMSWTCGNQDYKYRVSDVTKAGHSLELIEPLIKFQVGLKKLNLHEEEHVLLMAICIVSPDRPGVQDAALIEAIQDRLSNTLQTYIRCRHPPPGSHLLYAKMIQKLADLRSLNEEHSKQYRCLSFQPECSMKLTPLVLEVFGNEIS
Chain of Peroxisome proliferator-activated receptor gamma (Homo sapiens) (P37231 whole entry, looked up): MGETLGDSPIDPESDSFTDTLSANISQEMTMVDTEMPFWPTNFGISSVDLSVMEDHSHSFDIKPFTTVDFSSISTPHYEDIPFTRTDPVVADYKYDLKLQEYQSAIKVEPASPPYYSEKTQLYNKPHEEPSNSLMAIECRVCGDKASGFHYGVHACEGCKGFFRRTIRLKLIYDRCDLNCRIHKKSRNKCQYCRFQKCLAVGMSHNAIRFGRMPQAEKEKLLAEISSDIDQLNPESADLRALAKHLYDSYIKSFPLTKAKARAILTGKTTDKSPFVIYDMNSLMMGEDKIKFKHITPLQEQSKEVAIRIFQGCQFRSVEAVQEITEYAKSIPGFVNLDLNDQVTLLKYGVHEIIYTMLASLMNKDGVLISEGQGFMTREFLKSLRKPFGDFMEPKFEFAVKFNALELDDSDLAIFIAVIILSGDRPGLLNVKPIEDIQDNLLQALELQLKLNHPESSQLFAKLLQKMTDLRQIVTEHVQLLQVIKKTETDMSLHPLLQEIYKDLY
Chain of Peroxisome proliferator-activated receptor delta (Homo sapiens) (Q03181 whole entry, looked up): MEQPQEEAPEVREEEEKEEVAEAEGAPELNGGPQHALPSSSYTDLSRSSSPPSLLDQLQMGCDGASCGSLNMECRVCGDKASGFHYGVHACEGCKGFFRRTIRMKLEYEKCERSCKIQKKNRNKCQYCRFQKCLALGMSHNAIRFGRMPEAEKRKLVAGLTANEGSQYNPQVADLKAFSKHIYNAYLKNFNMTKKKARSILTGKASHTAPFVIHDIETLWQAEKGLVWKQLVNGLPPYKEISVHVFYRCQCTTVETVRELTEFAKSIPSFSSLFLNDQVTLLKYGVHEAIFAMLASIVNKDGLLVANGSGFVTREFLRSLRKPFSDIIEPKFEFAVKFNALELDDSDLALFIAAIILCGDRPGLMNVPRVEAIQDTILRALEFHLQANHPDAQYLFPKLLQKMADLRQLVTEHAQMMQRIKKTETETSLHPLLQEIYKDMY
Chain of Bile acid receptor (Homo sapiens) (Q96RI1 whole entry, looked up): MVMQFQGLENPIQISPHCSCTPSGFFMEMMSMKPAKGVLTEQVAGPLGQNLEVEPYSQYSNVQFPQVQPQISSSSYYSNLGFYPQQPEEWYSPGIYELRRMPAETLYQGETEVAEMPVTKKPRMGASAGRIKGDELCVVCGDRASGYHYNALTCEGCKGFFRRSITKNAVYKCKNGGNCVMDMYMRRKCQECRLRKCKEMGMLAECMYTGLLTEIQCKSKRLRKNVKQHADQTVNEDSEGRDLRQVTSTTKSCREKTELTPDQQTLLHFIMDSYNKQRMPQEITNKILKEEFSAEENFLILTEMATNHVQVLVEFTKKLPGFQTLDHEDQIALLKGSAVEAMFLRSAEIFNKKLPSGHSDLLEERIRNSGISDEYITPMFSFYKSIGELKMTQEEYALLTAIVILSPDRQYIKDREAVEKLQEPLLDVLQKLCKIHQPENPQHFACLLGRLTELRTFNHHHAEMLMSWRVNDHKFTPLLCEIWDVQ
Chain of Aryl hydrocarbon receptor (Homo sapiens) (P35869 whole entry, looked up): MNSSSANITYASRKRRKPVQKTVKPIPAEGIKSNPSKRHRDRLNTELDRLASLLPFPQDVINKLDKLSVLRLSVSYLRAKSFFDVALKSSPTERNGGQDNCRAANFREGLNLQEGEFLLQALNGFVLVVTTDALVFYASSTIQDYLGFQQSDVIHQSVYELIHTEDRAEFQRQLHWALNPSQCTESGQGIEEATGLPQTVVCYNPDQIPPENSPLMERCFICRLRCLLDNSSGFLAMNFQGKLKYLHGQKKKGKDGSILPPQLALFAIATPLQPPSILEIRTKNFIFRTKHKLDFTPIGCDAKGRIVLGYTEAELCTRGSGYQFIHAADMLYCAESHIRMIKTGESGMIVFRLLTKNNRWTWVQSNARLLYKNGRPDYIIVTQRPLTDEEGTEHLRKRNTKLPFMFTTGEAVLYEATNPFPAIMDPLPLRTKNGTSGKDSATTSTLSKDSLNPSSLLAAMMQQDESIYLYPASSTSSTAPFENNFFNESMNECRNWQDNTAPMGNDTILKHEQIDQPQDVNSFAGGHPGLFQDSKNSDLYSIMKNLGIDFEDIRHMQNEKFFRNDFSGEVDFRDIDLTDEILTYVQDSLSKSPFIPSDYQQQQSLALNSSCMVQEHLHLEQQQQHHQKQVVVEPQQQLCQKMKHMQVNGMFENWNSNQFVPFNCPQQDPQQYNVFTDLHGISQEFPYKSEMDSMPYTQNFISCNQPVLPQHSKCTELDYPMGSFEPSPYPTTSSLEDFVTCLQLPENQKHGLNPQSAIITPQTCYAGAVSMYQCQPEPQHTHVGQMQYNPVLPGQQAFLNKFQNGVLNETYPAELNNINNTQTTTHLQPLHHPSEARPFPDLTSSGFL

Turning to `Cc1ncsc1CCCl`, the Potency result in test [1], in test [2], in [4], in test [5], in test [6] and in test [7] was “inactive” in each case. For the same compound, the Potency result in test [8] is “inactive”. The compound was called inactive in test [3], in test [9], in test [10] and in [11].

For `COc1cc(C[C@@H](C)N)c(OC)cc1C`, the Potency result in [1], in test [13], in test [14], in test [5], in test [6] and in test [19] was “inactive” throughout. Moreover, the Potency entry in test [8] is “inactive”. In addition, the call in test [3], in [12], in test [15], in test [16], in [17] and in test [18] was inactive. The outcome in [20], in test [9], in [10] and in test [11] was inactive.

As to `CNC(=O)O/N=C(\C)SC`, the Potency entry in test [1], in test [13], in [14], in test [4], in [5] and in test [6] was “inactive” each time. Besides, the Potency entry in [7] and in test [8] was “inactive” throughout. In addition, the compound was called inactive in [3], in test [12], in test [15], in [16], in test [17] and in [18]. Further, the call in test [9], in test [10] and in test [11] was inactive.

Regarding `COc1ccc2c(c1OC)CN1CCc3cc4c(cc3C1C2)OCO4` (configuration not stated), the Potency result in test [1], in test [13], in test [14], in [5], in test [6] and in test [8] was “inactive” in each case. Moreover, the result in test [3], in [12], in test [15], in [17], in [9] and in test [10] was inactive. The outcome in test [11] was inactive.

As to `CN1CCC(O)(c2ccc(F)cc2)C(C(=O)c2ccc(F)cc2)C1` (configuration not stated), the Potency entry in test [1], in [13], in test [14], in [5], in test [7] and in test [8] was “inactive” each time. The outcome in test [3], in test [12], in [16], in test [17], in [9] and in test [10] was inactive.

For `CC(C)(C)C(=O)C(Oc1ccc(Cl)cc1)n1cncn1` (configuration not stated), the Potency result in [1], in test [13], in test [14], in [4], in test [5] and in test [6] was “inactive” throughout. Moreover, the Potency result in [7] and in test [8] was “inactive” in each case. Further, the call in [3], in test [12], in test [15], in [16], in [9] and in test [10] was inactive.

With `CCC(C)n1c(=O)[nH]c(C)c(Br)c1=O` (configuration not stated), the Potency entry in test [1], in [13], in test [14], in test [4], in test [5] and in test [6] was “inactive” in each case. The Potency entry in test [7], in test [19] and in [8] was “inactive” throughout. The compound was classed as inactive in [3], in [12], in test [15], in test [17], in test [20] and in test [9]. Further, the result in test [10] and in test [11] was inactive.

For the compound `CC(Oc1ccc(Oc2ncc(C(F)(F)F)cc2Cl)cc1)C(=O)O` (configuration not stated), the Potency result in test [1], in [2], in [14], in test [5] and in test [6] was “inactive” in each case. Also, the result in test [3], in test [15], in test [17], in test [10] and in test [11] was inactive. In test [8], the Potency is 21.9 µM (active).
